SMILES strings stand for the structures.

From ChEMBL document CHEMBL3988442, “University of Dundee, Small-Polar-MMV Screening Library” (2021) come the findings set out here.

The test concerns the target AMP-activated protein kinase, AMPK (Homo sapiens) (UniProt P54646+O43741+P54619+Q9UGJ0+Q9Y478+Q13131+Q9UGI9). Briefly: AMP-dependent Kinase enzyme assay. An in vitro enzyme assay that detects ADP turnover that is directly proportional to AMPK activity. This uses naive AMPK that is activated during the assay with MK-8722. Also noted: scale not given: direction of the effect not stated beside the values. The test is classed as functional. The note with it: 30 µM.
Consider `CN(CC(O)C(F)(F)F)C(=O)Nc1cccc(N2CCCC2)c1` (centres undefined), for which the Percent Effect was -4.79%.

Turning to `Oc1ccc(N2CCC(Cc3ccccc3)CC2)nn1`, the Percent Effect was found to be 9.16%.

Turning to `Cc1c(NC(=O)CN2CCN(C3CCCC3)C(=O)C2)cnn1C`, the Percent Effect is 2.4%.

In the case of `Cc1cc(C(=O)N2CC[C@@]3(O)CCN(S(C)(=O)=O)C[C@H]3C2)c(C)n1C`, the Percent Effect was determined as 3.49%.

Consider `Cc1nsc(N2CCN(CC(=O)N(C3CC3)C(C)C3CC3)CC2)n1` (centres undefined), for which the Percent Effect is 7.84%.

`Cc1ccc(CN(C(=O)NCC2CCCO2)C2CC2)o1` (centres undefined): the Percent Effect was -2.62%.

For the molecule `COc1cc(F)ccc1NC(=O)NC(C)C(=O)NC(C)(C)C` (centres undefined), the Percent Effect was -11.6%.

For the molecule `O=C(CNC(=O)c1ccccc1F)NCc1ccccn1`, the Percent Effect was 0.147%.

Consider `CCN(C)C[C@@H]1CN(C(=O)c2cc(C(F)(F)F)n[nH]2)C[C@@H]1CO`, for which the Percent Effect was 7.62%.

As to `Nc1ccnc(N2CCC(c3nccn3CC3CC3)CC2)n1`, the Percent Effect is -3.62%.

With `CC(=O)Nn1ccc2c(nnc3c(-c4ccccc4)cnn32)c1=O`, the Percent Effect stood at 12.7%.

As to `CCC(CN1CCCC1)n1cncc1-c1cnn(-c2ccc(F)cc2)c1` (centres undefined), the Percent Effect was determined as 12.9%.

As for `NC(=O)C1CCN(c2ncccc2C(=O)N2CCc3ccccc32)C1` (centres undefined), the Percent Effect amounted to 2.58%.

Take `COc1ccc(CCN(C)C(=O)CN2C(=O)OC[C@@H]2C(C)C)cc1OC`: the Percent Effect was found to be 4.03%.

In the case of `COc1ccc(S(=O)(=O)Nc2cccnc2-n2cncn2)cc1C`, the Percent Effect was -0.234%.

Regarding `CCOc1ccccc1C(=O)NCc1nncn1C1CC1`, the Percent Effect is -9.44%.

In the case of `NCC(CO)Cc1ccc(C(F)(F)F)cc1` (centres undefined), the Percent Effect was -3.66%.

For `CCn1c(C2CCCN2Cc2noc(C(C)(C)C)n2)nc2ccccc21` (centres undefined), the Percent Effect was found to be 13.4%.

Regarding `O=C1CCC(C(=O)N2CCC(Cn3cc(C4CCCC4)nn3)CC2)=NN1`, the Percent Effect is -8.82%.
